The structures appear in SMILES notation. Where a name gives a salt, the structure may show the parent alone.

In this assay the test system is MOLM14. The experiment in a line: cell viability relative to vehicle control; higher = less cytotoxic. Conditions: 10 µM; SRSF2 genotype: SRSF2 wt/wt. The procedure, abridged:
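CRISPR-edited mutant clones and isogenic wild-type clones from four leukaemia lines were screened against Selleck bioactive, kinase and epigenetic probe libraries, with identity-inconsistent compounds excluded. Each compound was acoustically dispensed at a single 10 µM dose into 384-well plates holding 2000 cells in 50 µL medium per well. After 48 h the supernatant was removed and CellTiter-Glo luminescence was read. Viability was expressed as percent of the on-plate vehicle control and analysed in Genedata Screener.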
What is called cell viability is a read-out of living cells in per cent, often relative to untreated cells. `CC1(C)C=Cc2c(ccc3c2OC[C@@H](c2ccc(O)cc2O)C3)O1` [Glabridin]: the cell viability worked out at 94.4%.
Take `COc1cccc(-c2cc(NCc3ccc4c(c3)OCO4)nc(N)n2)c1` [Wnt agonist 1]: the cell viability came to 4.03%.
For `CNC1CCC(N(Cc2cccc(-c3ccncc3)c2)C(=O)c2sc3ccccc3c2Cl)CC1` (stereo not drawn) [Smoothened Agonist (SAG) HCl] the value was 48.6%; for `NCCCCCNCC12CC3CC(CC(C3)C1)C2` [IEM 1754 dihydrobroMide], 102%.
For `NC(=S)c1ccncc1` [Thioisonicotinamide] the value was 105%.
Take `C[C@@]1(F)[C@H](O)[C@@H](CO)O[C@H]1n1ccc(=O)[nH]c1=O` [2'-deoxy-2'-fluoro-2'-C-methyluridine]: the cell viability came to 91.3%.
Turning to `Nc1cccc2c1CN(C1CCC(=O)NC1=O)C2=O` (stereo not drawn) [Lenalidomide (CC-5013)], the cell viability was found to be 93.5%.
With `Cc1ccccc1N1C(=O)c2cc(S(N)(=O)=O)c(Cl)cc2NC1C` (stereo not drawn) [Metolazone (Zaroxolyn)] the figure was 97%; with `CCC/C=C1\OC(=O)C2=C1CCC=C2` [Ligustilide], 49.4%.
Turning to `OC[C@@H](O)[C@@H](O)[C@H](O)[C@H](O)CO` [D-Mannitol (Osmitrol)], the cell viability is 109%.
With `CN(C)CCCN1c2ccccc2Sc2ccc(Cl)cc21` [Chlorpromazine HCl] the figure was 43.7%; with `CCOC(=O)c1ccc(C#Cc2ccc3c(c2)C(C)(C)CCS3)nc1` [Tazarotene (Avage)], 88.1%.
For `OC[C@H]1O[C@@H](OCCc2ccc(O)cc2)[C@H](O)[C@@H](O)[C@@H]1O` [Salidroside (Rhodioloside)] the value was 109%; for `C=C[C@]1(C)C[C@@H](OC(=O)CSC(C)(C)CNC(=O)[C@H](N)C(C)C)[C@]2(C)[C@H](C)CC[C@]3(CCC(=O)[C@H]32)[C@@H](C)[C@@H]1O` [Valnemulin HCl], 80%.
With `CCS(=O)(=O)CCn1c([N+](=O)[O-])cnc1C` [Tinidazole] the figure was 98.2%; with `O=C(Cc1ccc(-c2ccc(OCCN3CCOCC3)cc2)cn1)NCc1ccccc1`, 2.72%; with `COC(=O)C1=C(C)NC(C)=C(C(=O)OCCN2CCN(C(c3ccccc3)c3ccccc3)CC2)C1c1cccc([N+](=O)[O-])c1` (stereo not drawn) [Manidipine dihydrochloride (CV-4093)], 57.7%.
As for `O=S(=O)(O)c1cc(O)ccc1O` [Calcium Dobesilate], the cell viability amounted to 103%.
As to `CC(=O)OCC(=O)[C@@]1(O)[C@H](C)C[C@H]2[C@@H]3CCC4=CC(=O)C=C[C@]4(C)[C@@]3(F)[C@@H](O)C[C@@]21C` [Dexamethasone acetate], the cell viability was found to be 95.5%.
Take `O=C([O-])c1ccccc1O.[Na+]` [Sodium salicylate]: the cell viability was 94.1%.
With `C=C1C(=O)O[C@@H]2C[C@@]3(C)CCCC(=C)[C@@H]3C[C@H]12` [Isoalantolactone] the figure was 16.1%.
For `c1ccc(Cn2c(-c3ccc(OCC(C4CCNCC4)n4c(-c5ccccc5)nc5ccccc54)cc3)nc3ccccc32)cc1` (stereo not drawn) [Deltarasin] the value was 0.28%; for `O=C(Nc1ccccc1-c1cn2c(CN3CCNCC3)csc2n1)c1cnc2ccccc2n1`, 0.18%.

For the origin of these results see the supplement of paper PMC10981050.
